# Source: PMC8384837, “Expanding the binding specificity for RNA recognition by a PUF domain”
# Assays:
# Assay in all cases: yeast three-hybrid, YBZ-1, SC-Leu-His + 0.5 mM 3-AT, 4 days
# Details in all cases: tags: N-Gal4 AD-HA kept; label: inside an RPR1-promoter hybrid RNA with tandem MS2 sites; ssRNA
# PUM1 PUF domain R8-VWP = PUM1 PUF domain R8-VWP (Homo sapiens, UniProt Q14671 828-1176, N1122V;Y1123W;Q1126P)
# In short: (§1)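 Pumilio-1 PUF domain libraries, randomized (NNK) at the three base-contacting residues of each repeat, were co-expressed with matching RNA elements from a centromeric plasmid in strain YBZ-1 (LexA–MS2 coat fusion, HIS3 reporter). Transformants were plated on SC-Leu (input) and SC-Leu-His + 0.5 mM 3-AT (selection) for four days, and repeat regions were PCR-amplified and Illumina-sequenced. The interaction score is the log2 change in variant frequency from input to selection, with pseudocount 1 where absent.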
# PUM1 PUF domain R4-TPG = PUM1 PUF domain R4-TPG (Homo sapiens, UniProt Q14671 828-1176, N971T;H972P;Q975G)
# PUM1 PUF domain R4-TPG, sequence (Q14671 828-1176 N971T/H972P/Q975G): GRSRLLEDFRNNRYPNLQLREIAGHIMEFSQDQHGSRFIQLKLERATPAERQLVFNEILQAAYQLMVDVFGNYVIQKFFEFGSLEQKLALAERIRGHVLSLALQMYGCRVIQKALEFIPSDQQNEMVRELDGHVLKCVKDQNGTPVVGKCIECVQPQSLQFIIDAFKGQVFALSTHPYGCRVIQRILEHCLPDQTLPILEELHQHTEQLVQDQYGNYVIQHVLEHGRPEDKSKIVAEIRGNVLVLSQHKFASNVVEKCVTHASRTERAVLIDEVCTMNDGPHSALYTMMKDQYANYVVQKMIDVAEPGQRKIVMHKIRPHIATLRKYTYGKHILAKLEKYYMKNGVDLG
# In short: as §1
# PUM1 PUF domain R3-PWW = PUM1 PUF domain R3-PWW (Homo sapiens, UniProt Q14671 828-1176, C935P;R936W;Q939W)
# In short: as §1
# PUM1 PUF domain R5-RKS = PUM1 PUF domain R5-RKS (Homo sapiens, UniProt Q14671 828-1176, C1007R;R1008K;Q1011S)
# In short: as §1
# PUM1 PUF domain R5-FRR = PUM1 PUF domain R5-FRR (Homo sapiens, UniProt Q14671 828-1176, C1007F;Q1011R)
# PUM1 PUF domain R5-FRR, sequence (Q14671 828-1176 C1007F/Q1011R): as the sequence (Q14671 828-1176 N971T/H972P/Q975G) above, with T144N, P145H, G148Q, C180F, Q184R counted along it
# In short: as §1
# PUM1 PUF domain R4-SPW = PUM1 PUF domain R4-SPW (Homo sapiens, UniProt Q14671 828-1176, N971S;H972P;Q975W)
# PUM1 PUF domain R4-SPW, sequence (Q14671 828-1176 N971S/H972P/Q975W): as the sequence (Q14671 828-1176 N971T/H972P/Q975G) above, with T144S, G148W counted along it
# In short: as §1
# PUM1 PUF domain R1-GIR = PUM1 PUF domain R1-GIR (Homo sapiens, UniProt Q14671 828-1176, S863G;R864I;Q867R)
# In short: as §1
# PUM1 PUF domain R1-RCS = PUM1 PUF domain R1-RCS (Homo sapiens, UniProt Q14671 828-1176, S863R;R864C;Q867S)
# PUM1 PUF domain R1-RCS, sequence (Q14671 828-1176 S863R/R864C/Q867S): as the sequence (Q14671 828-1176 N971T/H972P/Q975G) above, with S36R, R37C, Q40S, T144N, P145H, G148Q counted along it
# In short: as §1
# PUM1 PUF domain R6-AFL = molecular target: T1, PUM1 PUF domain R6-AFL (Homo sapiens, UniProt Q14671 828-1176, N1043A;Y1044F;Q1047L)
# T1 sequence: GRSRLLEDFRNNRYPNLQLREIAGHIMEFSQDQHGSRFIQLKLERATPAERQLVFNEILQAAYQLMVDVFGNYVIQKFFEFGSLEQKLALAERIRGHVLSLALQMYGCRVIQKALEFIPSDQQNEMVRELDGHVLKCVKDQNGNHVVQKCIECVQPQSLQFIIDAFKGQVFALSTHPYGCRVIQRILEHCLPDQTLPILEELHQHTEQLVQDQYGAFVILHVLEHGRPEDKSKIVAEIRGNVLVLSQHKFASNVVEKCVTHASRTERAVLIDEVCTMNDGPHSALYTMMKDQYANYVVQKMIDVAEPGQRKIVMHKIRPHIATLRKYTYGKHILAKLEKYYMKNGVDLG
# In short: as §1
sequence,measurement,setting,value
GGCUAGAACUAGUGGAUCCCCCGGCGCCCGGCGGCUCGAGCCCGGGUAAGUGUAAAUAGUCUGCAUGCCGCCGGGCGCCAUGCCUGCAGGUCGACUCUAGAAAACAUG,binding signal,PUM1 PUF domain R8-VWP,1.71 log2 enrichment (interaction score)
same,binding signal,PUM1 PUF domain R4-TPG,3.31 log2 enrichment (interaction score)
same,binding signal,PUM1 PUF domain R3-PWW,2.43 log2 enrichment (interaction score)
same,binding signal,PUM1 PUF domain R5-RKS,0.56 log2 enrichment (interaction score)
same,binding signal,PUM1 PUF domain R5-FRR,1.31 log2 enrichment (interaction score)
same,binding signal,PUM1 PUF domain R4-SPW,3.13 log2 enrichment (interaction score)
GGCUAGAACUAGUGGAUCCCCCGGCGCCCGGCGGCUCGAGCCCGGGUAAGUGUUAAUAGUCUGCAUGCCGCCGGGCGCCAUGCCUGCAGGUCGACUCUAGAAAACAUG,binding signal,PUM1 PUF domain R5-FRR,3.38 log2 enrichment (interaction score)
GGCUAGAACUAGUGGAUCCCCCGGCGCCCGGCGGCUCGAGCCCGGGUAAGUGUAAAUCGUCUGCAUGCCGCCGGGCGCCAUGCCUGCAGGUCGACUCUAGAAAACAUG,binding signal,PUM1 PUF domain R1-GIR,4.44 log2 enrichment (interaction score)
same,binding signal,PUM1 PUF domain R1-RCS,3.49 log2 enrichment (interaction score)
GGCUAGAACUAGUGGAUCCCCCGGCGCCCGGCGGCUCGAGCCCGGGUAAGUGUCAAUAGUCUGCAUGCCGCCGGGCGCCAUGCCUGCAGGUCGACUCUAGAAAACAUG,binding signal,PUM1 PUF domain R5-RKS,3.2 log2 enrichment (interaction score)
same,binding signal,PUM1 PUF domain R5-FRR,4.1 log2 enrichment (interaction score)
GGCUAGAACUAGUGGAUCCCCCGGCGCCCGGCGGCUCGAGCCCGGGUAAGUGUAAAUGGUCUGCAUGCCGCCGGGCGCCAUGCCUGCAGGUCGACUCUAGAAAACAUG,binding signal,PUM1 PUF domain R1-RCS,1.75 log2 enrichment (interaction score)
GGCUAGAACUAGUGGAUCCCCCGGCGCCCGGCGGCUCGAGCCCGGGUAAGUGUAUAUAGUCUGCAUGCCGCCGGGCGCCAUGCCUGCAGGUCGACUCUAGAAAACAUG,binding signal,PUM1 PUF domain R4-TPG,4.15 log2 enrichment (interaction score)
same,binding signal,PUM1 PUF domain R4-SPW,2.59 log2 enrichment (interaction score)
GGCUAGAACUAGUGGAUCCCCCGGCGCCCGGCGGCUCGAGCCCGGGUAAGUGAAAAUAGUCUGCAUGCCGCCGGGCGCCAUGCCUGCAGGUCGACUCUAGAAAACAUG,binding signal,PUM1 PUF domain R6-AFL,4.25 log2 enrichment (interaction score)
GGCUAGAACUAGUGGAUCCCCCGGCGCCCGGCGGCUCGAGCCCGGGUAAGUGUAAAUUGUCUGCAUGCCGCCGGGCGCCAUGCCUGCAGGUCGACUCUAGAAAACAUG,binding signal,PUM1 PUF domain R1-GIR,3.23 log2 enrichment (interaction score)
same,binding signal,PUM1 PUF domain R1-RCS,3.23 log2 enrichment (interaction score)
